Measured values from PubChem BioAssay (Tox21).
Inconclusive results are not listed. Calls of active or inactive are those of the source. Unless noted, calls follow the shape of the full dose curve.

Tests used:
[1] = Nuclear factor erythroid 2-related factor 2/antioxidant responsive element (Nrf2/ARE) small molecule agonists: luciferase reporter gene qHTS assay in human keratinocytes (AID 1919969); also: nearly all actives have a fitted effect of over 35% in size; also: potency is read from the fitted curve at half-maximal effect
[2] = biological target: Gonadotropin-releasing hormone receptor (Homo sapiens) (UniProt P30968); assay: Human gonadotropin-releasing hormone receptor (GnRHR) small molecule agonists, calcium flux assay in GnRHR-HEK293 cells (AID 1920063); also: nearly all actives have a fitted effect of over 35% in size
Sequence of Gonadotropin-releasing hormone receptor (Homo sapiens) (P30968 whole entry, looked up): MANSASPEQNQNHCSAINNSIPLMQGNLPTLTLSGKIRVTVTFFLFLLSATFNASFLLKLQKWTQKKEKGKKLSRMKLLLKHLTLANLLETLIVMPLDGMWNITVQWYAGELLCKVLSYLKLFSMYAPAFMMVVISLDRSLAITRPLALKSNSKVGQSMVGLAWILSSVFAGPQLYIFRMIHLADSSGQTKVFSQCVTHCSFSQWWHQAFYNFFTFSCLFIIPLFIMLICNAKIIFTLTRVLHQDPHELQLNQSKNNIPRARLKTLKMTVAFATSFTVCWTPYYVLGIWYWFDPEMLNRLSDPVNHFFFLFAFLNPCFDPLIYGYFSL
In short: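 Stable human GnRHR HEK293 line. 18 h plating, then calcium dye for 1 h at 37 C. Agonist-mode compound addition from DMSO stocks; fluorescence monitored 3 min.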

[3] = biological target: KiSS-1 receptor (Homo sapiens) (UniProt Q969F8); assay: Human kisspeptin (KISS1R) small molecule agonists, calcium flux assay in KISS1R-HEK293 cells (AID 1920064; active = well fitted activation curve with a large enough effect in the repeat runs)
Sequence of KiSS-1 receptor (Homo sapiens) (Q969F8 whole entry, looked up): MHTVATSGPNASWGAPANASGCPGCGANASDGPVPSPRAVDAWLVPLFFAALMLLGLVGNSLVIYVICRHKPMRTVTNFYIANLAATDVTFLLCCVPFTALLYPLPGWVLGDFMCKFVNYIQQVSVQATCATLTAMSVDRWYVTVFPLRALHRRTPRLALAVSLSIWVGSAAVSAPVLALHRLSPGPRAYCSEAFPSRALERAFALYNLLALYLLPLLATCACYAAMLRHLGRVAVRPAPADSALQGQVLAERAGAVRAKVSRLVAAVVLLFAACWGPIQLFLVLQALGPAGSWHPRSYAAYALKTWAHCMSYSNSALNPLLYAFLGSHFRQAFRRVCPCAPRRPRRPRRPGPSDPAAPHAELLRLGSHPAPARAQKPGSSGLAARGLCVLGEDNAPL
In short: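 After overnight (18 h) culture at 37 C/5% CO2, human KISS1R-HEK293 cells received calcium dye for 1 h, then test compound; emission at 540 nm (excitation 480 nm) was tracked for 3 min.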

[4] = G protein-coupled receptor (GPCR) small molecule agonists, calcium flux assay: HEK293 wild type cell line counter screen (AID 1920065)
In short: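 Following 18 h incubation at 37 C/5% CO2, plates got calcium dye for 1 h; compounds, ATP or DMSO were then pinned in and fluorescence followed kinetically (480/540 nm).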

[5] = p53 small molecule agonists, cell-based qHTS assay with human liver microsomes (AID 1963577);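 also: p53 response element beta-lactamase reporter cells with liver microsomes plus NADPH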
In short: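 Reporter activation was measured by LiveBLAzer fluorescence intensity in p53RE-bla cells, which had been exposed to compounds for 16 h at 37 C alongside 0.5 mg/mL human liver microsomes and 0.5 mg/mL NADPH (final concentrations).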

[6] = p53 small molecule agonists, cell-based qHTS assay with rat liver microsomes (AID 1963578)
In short: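 Compound in DMSO added to p53RE-bla cells 5 h post-plating; rat microsomes/NADPH 0.5 mg/mL final; 16 h, 37 C; LiveBLAzer 2 h RT.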

[7] = p53 small molecule agonists, cell-based qHTS assay with human liver microsomes: qHTS cell viability counter screen (AID 1963579); also: nearly all actives have a fitted effect of over 45% in size
In short: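 HLM-supplemented (0.5 mg/mL final) and NADPH-supplemented (0.5 mg/mL final) p53RE-bla cultures, 4,000 cells per well, were dosed with compounds in DMSO for 16 h at 37 C; luminescent ATP detection (CellTiter-Glo, 30 min, room temperature) quantified surviving cells.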

[8] = p53 small molecule agonists, cell-based qHTS assay with rat liver microsomes: qHTS cell viability counter screen (AID 1963580); also: nearly all actives have a fitted effect of over 45% in size
In short: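 Luminescent ATP readout (CellTiter-Glo, 30 min at room temperature) reports viability of p53RE-bla HCT-116 cells after 16 h at 37 C with test compounds under metabolic activation by rat liver microsomes and NADPH at 0.5 mg/mL final each.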

[9] = p53 small molecule agonists, cell-based qHTS assay: qHTS cell viability counter screen (AID 1963581); also: nearly all actives have a fitted effect of over 45% in size; also: potency is read from the fitted curve at half-maximal effect
In short: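 qHTS counter screen: 16 h compound exposure at 37 C of p53RE-bla HCT-116 cells (4,000 per well, seeded 5 h prior), cell viability by ATP luminescence.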

[10] = p53 small molecule agonists, cell-based qHTS assay (AID 1963582; active = well fitted activation curve with a large enough effect in the signal ratio in the repeat runs, not every such curve was filed as active; the % refers to the signal ratio)
In short: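 Measured: fluorescence from cleaved LiveBLAzer substrate. System: p53RE-bla cells, 16 h compound treatment at 37 C, 2 h substrate step at room temperature.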

[11] = biological target: 5-hydroxytryptamine receptor 2A (Homo sapiens) (UniProt P28223); assay: 5-hydroxytryptamine receptor 2A (HTR2A) small molecule antagonists, cell-based qHTS assay (AID 1963586); also: nearly all actives have a fitted effect of over 45% in size
Sequence of 5-hydroxytryptamine receptor 2A (Homo sapiens) (P28223 whole entry, looked up): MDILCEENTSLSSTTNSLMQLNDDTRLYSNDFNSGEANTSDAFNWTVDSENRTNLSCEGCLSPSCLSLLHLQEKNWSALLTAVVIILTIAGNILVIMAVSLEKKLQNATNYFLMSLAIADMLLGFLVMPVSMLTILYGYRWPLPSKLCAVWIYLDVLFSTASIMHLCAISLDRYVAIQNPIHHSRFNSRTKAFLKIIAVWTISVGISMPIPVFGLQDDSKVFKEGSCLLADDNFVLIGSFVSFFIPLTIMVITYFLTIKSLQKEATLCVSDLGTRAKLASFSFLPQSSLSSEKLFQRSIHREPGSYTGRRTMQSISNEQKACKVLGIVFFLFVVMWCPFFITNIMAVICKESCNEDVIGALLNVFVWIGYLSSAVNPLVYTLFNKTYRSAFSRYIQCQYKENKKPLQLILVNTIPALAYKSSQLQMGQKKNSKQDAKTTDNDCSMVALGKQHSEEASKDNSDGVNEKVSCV
In short: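 CHO cells stably expressing human HTR2A were plated for 18 h at 37 C, then loaded with calcium dye for 1 h. Compounds were preincubated 5 min at room temperature before DOI (4 nM solution) was added. Kinetic fluorescence was read for 3 min.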

[12] = biological target: 5-hydroxytryptamine receptor 2A (Homo sapiens) (UniProt P28223); assay: 5-hydroxytryptamine receptor 2A (HTR2A) small molecule agonists, cell-based qHTS assay (AID 1963587); also: nearly all actives have a fitted effect of over 30% in size
In short: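 HTR2A-CHO cells, plated 18 h at 37 C/5% CO2, dye-loaded 1 h at 37 C; compounds in DMSO added by pin tool (agonist mode). Intracellular calcium flux read as kinetic fluorescence on FDSS over 2 min at 1 s intervals.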

[13] = biological target: Muscarinic acetylcholine receptor M1 (Homo sapiens) (UniProt P11229); assay: Cholinergic receptor muscarinic 1 (CHRM1) small molecule antagonists, cell-based qHTS assay (AID 1963588); also: nearly all actives have a fitted effect of over 40% in size
Sequence of Muscarinic acetylcholine receptor M1 (Homo sapiens) (P11229 whole entry, looked up): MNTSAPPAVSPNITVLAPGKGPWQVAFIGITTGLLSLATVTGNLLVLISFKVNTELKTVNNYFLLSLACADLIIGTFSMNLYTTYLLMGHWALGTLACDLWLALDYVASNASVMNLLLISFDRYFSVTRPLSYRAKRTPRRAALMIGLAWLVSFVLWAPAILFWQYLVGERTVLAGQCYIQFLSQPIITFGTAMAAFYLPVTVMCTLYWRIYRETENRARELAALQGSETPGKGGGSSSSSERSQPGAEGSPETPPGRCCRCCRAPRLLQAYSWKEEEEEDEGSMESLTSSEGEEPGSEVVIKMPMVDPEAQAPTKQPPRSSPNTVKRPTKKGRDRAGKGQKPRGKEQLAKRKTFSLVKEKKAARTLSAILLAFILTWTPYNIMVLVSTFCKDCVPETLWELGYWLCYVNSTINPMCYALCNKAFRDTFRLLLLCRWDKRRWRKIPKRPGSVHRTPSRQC
In short: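 Compounds were tested at 15 concentrations in three independent runs. Dye-loaded CHRM1-CHO cells were exposed 5 min at room temperature before stimulation by acetylcholine added at 50nM. Intracellular calcium was read kinetically on FDSS for 3 min.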

[14] = biological target: Muscarinic acetylcholine receptor M1 (Homo sapiens) (UniProt P11229); assay: Cholinergic receptor muscarinic 1 (CHRM1) small molecule agonists, cell-based qHTS assay (AID 1963589); also: nearly all actives have a fitted effect of over 35% in size
In short: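 Kinetic fluorescence (1 s intervals) of calcium-sensitive dye in human M1 CHO cells after compound addition; cells pre-incubated 18 h at 37 C/5% CO2 and dye-loaded 1 h.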

[15] = cAMP Responsive Elements (CRE) small molecule agonists, cell-based qHTS assay (AID 1963590)
In short: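 Test agents in DMSO were incubated 3 h at 37 C/5% CO2 with CRE-bla HEK 293T cells seeded 18 h earlier; LiveBLAzer B/G FRET substrate was added and read after 2 h at room temperature.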

[16] = cAMP Responsive Elements (CRE) small molecule antagonists, cell-based qHTS assay (AID 1963591; active = well fitted inhibition curve with a large enough effect in the signal ratio in the repeat runs, not every such curve was filed as active; the % refers to the signal ratio)
In short: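 Reporter line CRE-bla HEK 293T in dialyzed-FBS DMEM; cells preincubated 18 h, treated 3 h with compound plus NKH477 (0.25 uM final); LiveBLAzer FRET, 2 h RT.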

[17] = biological target: Beta-2 adrenergic receptor (Homo sapiens) (UniProt P07550); assay: Adrenergic beta2 receptor (ADRB2) small molecule antagonists, cell-based qHTS assay (AID 1963592); also: nearly all actives have a fitted effect of over 50% in size; also: potency is read from the fitted curve at half-maximal effect
Sequence of Beta-2 adrenergic receptor (Homo sapiens) (P07550 whole entry, looked up): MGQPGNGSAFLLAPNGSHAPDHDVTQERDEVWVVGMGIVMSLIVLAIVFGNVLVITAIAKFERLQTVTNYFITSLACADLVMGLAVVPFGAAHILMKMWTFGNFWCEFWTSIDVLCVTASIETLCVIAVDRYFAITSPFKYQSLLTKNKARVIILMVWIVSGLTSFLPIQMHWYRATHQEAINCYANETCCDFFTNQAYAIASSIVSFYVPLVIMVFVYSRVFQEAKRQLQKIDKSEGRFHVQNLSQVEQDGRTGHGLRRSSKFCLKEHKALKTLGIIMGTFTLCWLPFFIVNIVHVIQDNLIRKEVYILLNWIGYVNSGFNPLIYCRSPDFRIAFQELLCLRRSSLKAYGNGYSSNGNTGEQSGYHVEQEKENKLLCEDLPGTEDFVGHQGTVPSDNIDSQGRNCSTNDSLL
In short: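 Assay format: CHO-ADRB2 cells, 18-20hr seeding at 37C/5% CO2, then compound plus 1nM isoproterenol agonist mix for 0.5hr RT. Homogeneous time-resolved fluorescence cAMP detection after 1hr, expressed as 665/615 nm ratio.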

[18] = biological target: D(2) dopamine receptor (Homo sapiens) (UniProt P14416); assay: Dopamine D2 receptor (DRD2) small molecule agonists, cell-based qHTS assay (AID 1963594); also: nearly all actives have a fitted effect of over 35% in size; also: potency is read from the fitted curve at half-maximal effect
Sequence of D(2) dopamine receptor (Homo sapiens) (P14416 whole entry, looked up): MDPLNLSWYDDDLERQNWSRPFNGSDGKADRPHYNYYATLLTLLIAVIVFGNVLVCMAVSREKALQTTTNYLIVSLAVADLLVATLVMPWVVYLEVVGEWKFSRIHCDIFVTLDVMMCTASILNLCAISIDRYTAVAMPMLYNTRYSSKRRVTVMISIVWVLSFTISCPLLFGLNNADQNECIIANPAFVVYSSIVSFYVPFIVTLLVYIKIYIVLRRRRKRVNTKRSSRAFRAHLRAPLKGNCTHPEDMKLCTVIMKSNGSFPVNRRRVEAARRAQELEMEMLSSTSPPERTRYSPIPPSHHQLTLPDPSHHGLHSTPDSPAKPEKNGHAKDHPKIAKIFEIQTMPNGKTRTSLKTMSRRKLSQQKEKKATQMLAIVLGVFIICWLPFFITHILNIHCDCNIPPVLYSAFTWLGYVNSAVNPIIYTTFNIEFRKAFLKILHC
In short: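 HEK293 cells stably expressing DRD2 were cultured 24 h at 37 C, then given Ro20-1724 (0.1 mM final) and compounds for 10 min at room temperature. NKH477 (200nM) was then added for 30 min. cAMP was read by HTRF.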

[19] = biological target: D(2) dopamine receptor (Homo sapiens) (UniProt P14416); assay: Dopamine D2 receptor (DRD2) small molecule antagonists, cell-based qHTS assay (AID 1963595; active = well fitted inhibition curve with a large enough effect in the signal ratio in the repeat runs, with a control signal flat; the % refers to the signal ratio; also: potency is read from the fitted curve at half-maximal effect)
In short: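 HTRF cAMP read-out at 665 and 620 nm emission (340 nm excitation). Antagonist mode: compounds were tested against 12 nM quinpirole in DRD2-HEK293 cells, with 200 nM NKH477 raising cAMP and 0.1 mM Ro20-1724 blocking its breakdown.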

[20] = biological target: Beta-2 adrenergic receptor (Homo sapiens) (UniProt P07550); assay: Adrenergic beta2 receptor (ADRB2) small molecule agonists, cell-based qHTS assay (AID 1963593);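 also: CHO cells stably overexpressing human ADRB2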
In short: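 CHO cells stably over-expressing ADRB2 were plated overnight at 37C, then dosed with compounds plus a stimulation mix containing 100uM IBMX and 25uM Ro-20-1724 for 0.5hr at room temperature. cAMP was measured by HTRF competition, 1hr.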

Measured: Potency

Cc1ccc2sc3cccc(C)c3c2c1
inactive: [1] | [2] | [3] | [4] | [5] | [6] | [7] | [8] | [9] | [10] | [11] | [12] | [13] | [14] | [15] | [16] | [17] | [18] | [19]

CCN(CC)CCOc1ccc(C(O)(Cc2ccc(Cl)cc2)c2ccc(C)cc2)cc1 (configuration not stated)
active: [9] 19.9 µM
inactive: [1] | [2] | [3] | [4] | [5] | [6] | [7] | [8] | [10] | [11] | [17] | [20] | [18] | [19]

Cc1cscn1
inactive: [1] | [2] | [3] | [4] | [5] | [6] | [7] | [8] | [9] | [10] | [12] | [13] | [14] | [15] | [16] | [17] | [18] | [19]

C=CCOc1c(Br)cc(C(C)(C)c2cc(Br)c(OCC=C)c(Br)c2)cc1Br
inactive: [1] | [2] | [3] | [4] | [5] | [6] | [7] | [8] | [9] | [10] | [11] | [12] | [13] | [14] | [15] | [16] | [17]

CC(=O)Nc1ccc(N)cc1
inactive: [1] | [2] | [3] | [4] | [5] | [6] | [7] | [8] | [9] | [10] | [11] | [13] | [15] | [17] | [20]

C=C(C)C(=O)OCCOCC
inactive: [2] | [3] | [4] | [5] | [6] | [7] | [8] | [9] | [10] | [11] | [12] | [13] | [14] | [15] | [16] | [17] | [18] | [19]
active: [1] 54.7 µM

Cc1nccn1CC1CCc2c(c3ccccc3n2C)C1=O (configuration not stated)
inactive: [1] | [2] | [3] | [4] | [5] | [6] | [7] | [8] | [9] | [10] | [15] | [16] | [17] | [20]

Cc1c(N)cccc1Cl
inactive: [1] | [2] | [3] | [4] | [5] | [6] | [8] | [9] | [11] | [12] | [13] | [14] | [15] | [16] | [17] | [18] | [19]

CN1CCC(=C2c3ccccc3C=Cc3ccccc32)CC1
active: [19] 13.3 µM
inactive: [1] | [2] | [3] | [4] | [5] | [6] | [7] | [8] | [10] | [15] | [16] | [18]

CCN(CC)C(=O)Nc1ccc(OCC(O)CNC(C)(C)C)c(C(C)=O)c1 (configuration not stated)
inactive: [1] | [2] | [3] | [4] | [5] | [7] | [9] | [10] | [11] | [12] | [13] | [14] | [15] | [16] | [19]
active: [17] 0.0473 µM

CCOC(=O)OC(C)OC1=C(C(=O)Nc2ccccn2)N(C)S(=O)(=O)c2ccccc21 (configuration not stated)
inactive: [1] | [2] | [3] | [4] | [5] | [6] | [8] | [9] | [10] | [16] | [17] | [20] | [19]

CC(=O)OCC(=O)[C@@]1(O)CC[C@H]2[C@@H]3CCC4=CC(=O)C=C[C@]4(C)[C@@]3(F)[C@@H](O)C[C@@]21C
inactive: [1] | [2] | [3] | [4] | [5] | [7] | [8] | [10] | [11] | [13] | [14] | [15] | [16] | [17] | [18]

Nc1cccc(S(=O)(=O)O)c1
inactive: [1] | [2] | [3] | [4] | [6] | [7] | [8] | [9] | [10] | [11] | [12] | [13] | [14] | [15] | [17] | [18]

CCCNC(C)C(=O)Nc1ccccc1C (configuration not stated)
inactive: [1] | [2] | [3] | [4] | [6] | [7] | [8] | [9] | [10] | [15] | [16] | [17] | [20] | [19]
active: [18] 14.4 µM
